Reference: PubChem BioAssay (Tox21)
Inconclusive results are not listed. Active and inactive are the calls of the source. Unless noted, calls follow the shape of the dose curve; as a rule, active = well fitted curve in the direction sought with a large enough effect in the repeat runs; inconclusive = weak or mixed curves; inactive = no such curve, though single readings can be large; an effect the other way counts as inactive or inconclusive.

Assays:
[1] = qHTS assay to identify small molecule agonists of the peroxisome proliferator-activated receptor delta (PPARd) signaling pathway - cell viability counter screen (AID 743211); also: nearly all actives have a fitted effect of over 55% in size
How it was run: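 Counter screen for cytotoxicity run in parallel with the PPARd reporter screen. Beta-lactamase reporter HEK293H cells exposed to compounds 17 h; ATP-based CellTiter-Glo luminescence quantified viability.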

[2] = target: Peroxisome proliferator-activated receptor delta (Homo sapiens) (UniProt Q03181); assay: qHTS assay to identify small molecule agonists of the peroxisome proliferator-activated receptor delta (PPARd) signaling pathway (AID 743212; calls by dose curve;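 also: HEK293H cells with PPARd UAS beta-lactamase reporter GeneBLAzer system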)
Chain of Peroxisome proliferator-activated receptor delta (Homo sapiens) (Q03181 whole entry, looked up): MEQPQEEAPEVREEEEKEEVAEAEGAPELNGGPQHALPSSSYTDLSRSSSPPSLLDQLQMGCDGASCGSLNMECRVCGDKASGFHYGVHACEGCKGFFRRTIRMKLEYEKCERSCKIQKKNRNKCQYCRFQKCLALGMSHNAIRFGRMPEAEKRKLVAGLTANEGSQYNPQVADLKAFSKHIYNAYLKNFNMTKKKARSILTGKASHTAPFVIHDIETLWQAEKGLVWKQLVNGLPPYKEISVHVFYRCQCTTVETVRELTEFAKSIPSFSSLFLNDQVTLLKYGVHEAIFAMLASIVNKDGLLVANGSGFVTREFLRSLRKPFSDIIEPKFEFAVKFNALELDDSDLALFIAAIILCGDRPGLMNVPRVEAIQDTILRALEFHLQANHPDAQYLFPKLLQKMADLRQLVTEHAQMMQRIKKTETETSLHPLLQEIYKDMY
How it was run: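 Beta-lactamase reporter read by fluorescence (LiveBLAzer B/G FRET, 2 h, room temperature). Test agents, in DMSO, incubated at 37 C with PPARd-bla HEK293H cells.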

[3] = target: Peroxisome proliferator-activated receptor delta (Homo sapiens) (UniProt Q03181); assay: qHTS assay to identify small molecule antagonists of the peroxisome proliferator-activated receptor delta (PPARd) signaling pathway (AID 743215; active = well fitted inhibition curve with a large enough effect in the signal ratio in the repeat runs, not every such curve was filed as active; the % refers to the signal ratio;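 also: cells stimulated with agonist L165041 at 300 nM final during compound exposure; series mostly up to about 62 µM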)
How it was run: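 Fluorescence from cleaved LiveBLAzer B/G FRET substrate (2 h, room temperature) reports PPARd-driven beta-lactamase in HEK293H UAS-bla cells. Cells had been treated 17 h at 37 C with compound plus 300 nM final L165041.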

[4] = qHTS assay to identify small molecule agonists of the farnesoid-X-receptor (FXR) signaling pathway - cell viability counter screen (AID 743218); also: nearly all actives have a fitted effect of over 45% in size
How it was run: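 Readout: CellTiter-Glo luminescence, 30 min RT, multiplexed after the FXR-bla FRET reading. HEK 293T FXR-UAS-bla cells received compound 5 h post-plating and were incubated 16 h at 37 C.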

[5] = qHTS assay to identify small molecule antagonists of the farnesoid-X-receptor (FXR) signaling pathway - cell viability counter screen (AID 743221; active = well fitted cell-killing curve with a large enough effect in the repeat runs, not every such curve was filed as active; also: nearly all actives have a fitted effect of over 50% in size)
How it was run: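 Multiplexed counter screen: viability of FXR-bla HEK 293T cells under agonist stimulation by chenodeoxycholic acid (50 uM, final) and test compound for 16 h at 37 C, measured by CellTiter-Glo luminescence in the reporter wells.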

[6] = qHTS assay to identify small molecule agonists of the vitamin D receptor (VDR) signaling pathway - cell viability counter screen (AID 743224); also: series mostly up to about 63 µM; nearly all actives have a fitted effect of over 50% in size
How it was run: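 In parallel with the bla FRET readout, cytotoxicity toward VDR-bla cells after 16 h compound exposure was assessed by CellTiter-Glo, with luminescence recorded after a 30 min room-temperature incubation.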

[7] = qHTS assay to identify small molecule antagonists of the vitamin D receptor (VDR) signaling pathway - cell viability counter screen (AID 743225); also: nearly all actives have a fitted effect of over 50% in size
How it was run: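 HEK293T VDR-bla; cpd + 1a,25-(OH)2D3 3 nM final, 16 h 37C/5% CO2; B/G FRET substrate 2 h RT; then CellTiter-Glo 30 min RT, luminescence.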

[8] = qHTS assay to identify small molecule agonists of the NFkB signaling pathway - cell viability counter screen (AID 1159515; calls by dose curve; also: series mostly up to about 61 µM; nearly all actives have a fitted effect of over 55% in size)
How it was run: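 Plate 2,000 NFkB-bla ME-180 cells/well; incubate overnight. Add compounds, 5 hr at 37 C. Add FRET substrate, 1.5 hr RT. Add CellTiter-Glo, 30 min RT; read luminescence.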

[9] = qHTS assay to identify small molecule agonists of the endoplasmic reticulum stress response signaling pathway (AID 1159516; active = well fitted activation curve with a large enough effect in the signal ratio in the repeat runs, not every such curve was filed as active; the % refers to the signal ratio)
How it was run: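 Beta-lactamase expression from the ER stress response element in HeLa reporter cells is quantified with the LiveBLAzer B/G FRET substrate, read at 405 nm excitation after 2 hr at room temperature, following 5 hr compound treatment at 37 C.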

[10] = qHTS assay to identify small molecule agonists of the endoplasmic reticulum stress response signaling pathway - cell viability counter screen (AID 1159517; calls by dose curve; also: series mostly up to about 61 µM; nearly all actives have a fitted effect of over 50% in size)
How it was run: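 Cytotoxicity of test compounds toward ESRE-bla HeLa cells was assessed after 5 hr exposure. The luminescent CellTiter-Glo signal was measured 30 min after reagent addition.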

[11] = qHTS assay to identify small molecule antagonists of the retinoid-related orphan receptor gamma (ROR-gamma) signaling pathway - cell viability counter screen (AID 1159520); also: nearly all actives have a fitted effect of over 50% in size
How it was run: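 Tet-on ROR gamma CHO cells (1,000/well) were plated 4 hr, given compounds in DMSO for 2 hr at 37 C, then induced with 1 uM final doxycycline for 16 hr. Viability was read as ATP by CellTiter-Glo luminescence after 30 min.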

[12] = target: Nuclear receptor ROR-gamma (Homo sapiens) (UniProt P51449); assay: qHTS assay to identify small molecule antagonists of the retinoid-related orphan receptor gamma (ROR-gamma) signaling pathway (AID 1159521)
How it was run: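 Cells were plated, rested 4 h at 37 C, exposed to compounds for 2 h, then given 1 uM final doxycycline hyclate to induce RORγ expression. After 16 h, ONE-Glo luminescence from the ROR response element reporter was measured.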

[13] = qHTS assay to identify small molecule agonists of the AP-1 signaling pathway - cell viability counter screen (AID 1159525; calls by dose curve; also: nearly all actives have a fitted effect of over 55% in size)
How it was run: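 Each titration point was normalised to DMSO and tetra n-octyl ammonium bromide controls. The read was Cell Titer Glo luminescence after 30 min at RT, following 5 h compound exposure of ME-180 AP-1-bla cells at 37 °C.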

[14] = qHTS assay to identify small molecule agonists of the AP-1 signaling pathway (AID 1159526; calls by dose curve)
[15] = qHTS assay to identify small molecule antagonists of the peroxisome proliferator-activated receptor delta (PPARd) signaling pathway - cell viability counter screen (AID 743213); also: nearly all actives have a fitted effect of over 50% in size
How it was run: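 CellTiter-Glo was added to PPARd-bla HEK293H wells following 17 h compound treatment in the presence of 300 nM L165041. Luminescence was recorded after 30 min at room temperature.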

[16] = target: Bile acid receptor (Homo sapiens) (UniProt Q96RI1); assay: qHTS assay to identify small molecule antagonists of the farnesoid-X-receptor (FXR) signaling pathway (AID 743217; active = well fitted inhibition curve with a large enough effect in the signal ratio in the repeat runs, not every such curve was filed as active; the % refers to the signal ratio)
Chain of Bile acid receptor (Homo sapiens) (Q96RI1 whole entry, looked up): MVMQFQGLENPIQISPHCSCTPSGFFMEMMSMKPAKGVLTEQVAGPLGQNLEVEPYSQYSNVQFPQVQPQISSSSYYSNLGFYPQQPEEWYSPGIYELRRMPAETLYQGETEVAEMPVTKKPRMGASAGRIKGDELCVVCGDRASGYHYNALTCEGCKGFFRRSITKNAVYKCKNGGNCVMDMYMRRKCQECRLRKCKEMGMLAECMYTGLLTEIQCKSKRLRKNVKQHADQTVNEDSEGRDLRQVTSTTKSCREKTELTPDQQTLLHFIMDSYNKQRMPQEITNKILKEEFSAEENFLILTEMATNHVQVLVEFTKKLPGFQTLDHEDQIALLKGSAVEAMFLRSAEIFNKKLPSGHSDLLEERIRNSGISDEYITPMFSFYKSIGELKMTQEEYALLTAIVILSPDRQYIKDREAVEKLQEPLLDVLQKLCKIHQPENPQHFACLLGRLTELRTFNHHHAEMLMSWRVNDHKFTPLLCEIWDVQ
How it was run: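 FRET fluorescence after 2 h room-temperature LiveBLAzer loading gives the readout. Prior step: FXR-bla HEK 293T cells, seeded and incubated 5 h, received test compounds plus 50 uM final CDCA for 16 h at 37 °C.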

[17] = target: Bile acid receptor (Homo sapiens) (UniProt Q96RI1); assay: qHTS assay to identify small molecule agonists of the farnesoid-X-receptor (FXR) signaling pathway (AID 743220; active = well fitted activation curve with a large enough effect in the signal ratio in the repeat runs, not every such curve was filed as active; the % refers to the signal ratio)
How it was run: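 FXR-UAS-bla HEK 293T cells carrying a UAS-driven beta-lactamase reporter were plated for 5 h at 37C/5% CO2, then exposed to DMSO-dissolved Tox21 10K compounds for 16 h at 37C. A LiveBLAzer B/G FRET substrate was loaded for 2 h at room temperature before fluorescence reading.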

[18] = target: Vitamin D3 receptor (Homo sapiens) (UniProt P11473); assay: qHTS assay to identify small molecule antagonists of the vitamin D receptor (VDR) signaling pathway (AID 743223; active = well fitted inhibition curve with a large enough effect in the signal ratio in the repeat runs, not every such curve was filed as active; the % refers to the signal ratio)
Chain of Vitamin D3 receptor (Homo sapiens) (P11473 whole entry, looked up): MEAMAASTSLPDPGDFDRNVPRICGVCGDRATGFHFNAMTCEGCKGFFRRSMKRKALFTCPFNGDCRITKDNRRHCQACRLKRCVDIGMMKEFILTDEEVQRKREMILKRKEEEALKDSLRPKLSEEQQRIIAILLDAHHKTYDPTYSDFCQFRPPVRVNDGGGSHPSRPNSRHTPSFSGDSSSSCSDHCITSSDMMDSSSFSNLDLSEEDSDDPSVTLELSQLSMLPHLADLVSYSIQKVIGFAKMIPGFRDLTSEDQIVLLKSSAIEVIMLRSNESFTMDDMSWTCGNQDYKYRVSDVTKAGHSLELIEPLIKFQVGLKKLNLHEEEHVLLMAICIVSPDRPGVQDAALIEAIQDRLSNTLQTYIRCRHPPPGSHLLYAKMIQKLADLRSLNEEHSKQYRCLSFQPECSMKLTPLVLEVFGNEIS
How it was run: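 Cells carrying a VDR-driven beta-lactamase reporter (VDR-bla) were co-treated with compound and 3 nM final 1alpha,25-dihydroxyvitamin D3 for 16 h at 37C; reporter activity was measured as FRET substrate fluorescence after 2 h at room temperature.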

[19] = target: Vitamin D3 receptor (Homo sapiens) (UniProt P11473); assay: qHTS assay to identify small molecule agonists of the vitamin D receptor (VDR) signaling pathway (AID 743222; calls by dose curve)
How it was run: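 Following 4 h attachment at 37C, VDR-bla cells (2,000 per well) received DMSO-dissolved compounds or controls. After 16 h incubation, LiveBLAzer B/G FRET substrate was added and fluorescence read 2 h later at room temperature.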

Measured: outcome

c1ccc2c(CC3=NCCN3)cccc2c1
not listed: [15] | [16] | [17] | [18] | [19]
inactive: all other assays above

Cc1c(N)cccc1Cl
not listed: [10] | [19]
inactive: all other assays above

CC(C)CCOC(=O)c1ccccc1
not listed: [15] | [16] | [18]
inactive: all other assays above

CC(=O)OC1CCCCC1C(C)(C)C (centres undefined)
not listed: [4] | [5] | [10] | [11] | [16] | [17] | [18]
inactive: all other assays above

Cc1cc(-c2ccccc2)nnc1NCCN1CCOCC1
not listed: [3] | [4] | [15] | [16] | [17] | [18]
inactive: all other assays above

Nc1nc(-c2ccccc2)c(Br)c(=O)[nH]1
not listed: [5] | [16] | [17]
inactive: all other assays above

CC(=O)C1C(=O)C=C(C)OC1=O (centres undefined)
not listed: [3]
inactive: all other assays above

COc1ccc2c(c1)c1c3n2CCN(C)C3=NCC1
not listed: [3] | [16] | [17] | [18]
inactive: all other assays above

CCC(C)C(C)=O (centres undefined)
not listed: [3] | [4] | [15] | [16] | [17]
inactive: all other assays above

CC(=O)Nc1ccc(OC(=O)c2ccccc2OC(C)=O)cc1
not listed: [6] | [15] | [16] | [17] | [18]
inactive: all other assays above

c1ccc(-c2nn[nH]n2)cc1
not listed: [2] | [3] | [5] | [10] | [18]
inactive: all other assays above

OC1(c2ccc(Cl)cc2)CCNCC1
not listed: [5]
inactive: all other assays above

CC/C=C\CCOC(=O)c1ccccc1O
not listed: [10] | [16] | [17] | [19]
inactive: all other assays above

CC(C)OC(=O)CCC(=O)OC(C)C
not listed: [6] | [15] | [18]
inactive: all other assays above

[O-][n+]1cccc(/C(Cl)=N/OC[C@@H](O)CN2CCCCC2)c1
not listed: [5] | [16] | [17] | [18] | [19]
inactive: all other assays above

CC(C)C[C@@H]1[C@H](c2ccccc2)OC(=O)N1CCCN1CCCCCC1
not listed: [1] | [5] | [6] | [16] | [17] | [18] | [19]
inactive: all other assays above

CC1=C(C(=O)O)N2C(=O)[C@@H](NC(=O)[C@H](N)C3=CCC=CC3)[C@H]2SC1
not listed: [4] | [15] | [16] | [17] | [18]
inactive: all other assays above

CC(=O)CCc1ccc(OC(C)=O)cc1
not listed: [10] | [11]
inactive: all other assays above

CC(S)C(C)S (centres undefined)
not listed: [3] | [7] | [18]
inactive: all other assays above

COC(=O)c1cc(Cl)cc(Cl)c1
not listed: [4] | [5] | [11] | [16] | [17] | [19]
inactive: all other assays above

CCCCOCC(C)O (centres undefined)
not listed: [2] | [3] | [16] | [17] | [18]
inactive: all other assays above

CCO[Si](CC)(OCC)OCC
not listed: [4] | [16] | [17] | [18]
inactive: all other assays above

C/C(CC(C)C)=N\O
not listed: [5] | [15] | [16] | [17]
inactive: all other assays above

C=Cc1ccc(C(C)(C)C)cc1
not listed: [3] | [18] | [19]
inactive: all other assays above

CC1(C)Cc2cccc(N)c2O1
not listed: [4] | [6] | [10] | [18] | [19]
inactive: all other assays above

CC12CCC(C1)C(C)(C)C2O (centres undefined)
not listed: [4] | [5] | [6] | [10]
inactive: all other assays above

O=C(O)CNC(=O)CNC(=O)CNC(=O)CSC(=O)c1ccccc1
not listed: [2] | [3] | [16] | [17]
inactive: all other assays above

NCc1ccc(S(N)(=O)=O)cc1
not listed: [7] | [10] | [19]
inactive: all other assays above

CCN(CC)CCN
not listed: [2] | [3] | [10] | [15] | [19]
inactive: all other assays above

Cc1cccc(Cl)c1
not listed: [5] | [18] | [19]
inactive: all other assays above

CC1=NN(c2ccc(S(=O)(=O)O)cc2)C(=O)C1
not listed: [2] | [3] | [16] | [17] | [18]
inactive: all other assays above

N#CCC(=O)NN
not listed: [4] | [11] | [16] | [17] | [18]
inactive: all other assays above

CC(C)Cn1cnc2c1c(=O)n(C)c(=O)n2C
not listed: [5] | [15]
inactive: all other assays above

O=C1CCC(=O)N1Cl
not listed: [11] | [15] | [16] | [17]
inactive: all other assays above

CCC(C)C(=O)OCCc1ccccc1 (centres undefined)
not listed: [16] | [18] | [19]
inactive: all other assays above
